According to PubChem BioAssay (NCI):
Compounds without any hit were thinned out: in the full panel of roughly 83,000, 20% have a hit.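 Single-dose data. Exposure time 48 hours. Values below 10 considered active.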 Calls of active or inactive are those of the source.

How the values were obtained:
Test in all cases: NCI-60 one-dose screen, 48 h (100 = growth as untreated, 0 = no growth, -100 = all killed)
Details in all cases: 10 µM unless noted
NCI-H23 lung = system: NCI-H23 lung
NCI-H226 lung = system: NCI-H226 lung
NCI-H322M lung = system: NCI-H322M lung
HOP-62 NSCLC = system: HOP-62 NSCLC
NCI-H460 lung = system: NCI-H460 lung
HOP-92 NSCLC = system: HOP-92 NSCLC
NCI-H522 lung = system: NCI-H522 lung
A549/ATCC NSCLC = system: A549/ATCC NSCLC
786-0 renal = system: 786-0 renal
COLO 205 colon = system: COLO 205 colon
DU-145 prostate = system: DU-145 prostate
K-562 leukemia = system: K-562 leukemia
MALME-3M melanoma = system: MALME-3M melanoma
MDA-MB-231 breast = system: MDA-MB-231 breast
RXF 393 renal = system: RXF 393 renal
SF-268 CNS = system: SF-268 CNS
SF-295 CNS = system: SF-295 CNS
SF-539 CNS = system: SF-539 CNS
UACC-257 melanoma = system: UACC-257 melanoma
M14 melanoma = system: M14 melanoma

Measured: growth

N/C(=N\c1nc2ccccc2s1)NC(=NC1CCCCC1)NC1CCCCC1
inactive: NCI-H23 lung 30.6% | NCI-H226 lung 77.1% | NCI-H322M lung 40.4% | HOP-62 NSCLC 67.7% | NCI-H522 lung 14% | A549/ATCC NSCLC 45.9% | 786-0 renal 25.1% | DU-145 prostate 14.3% | MDA-MB-231 breast 21.1% | SF-268 CNS 60%
active: NCI-H460 lung -44.4% | HOP-92 NSCLC -1.22% | COLO 205 colon -44.9% | K-562 leukemia 3.16% | MALME-3M melanoma -70% | RXF 393 renal -46.9% | SF-295 CNS -34.9% | SF-539 CNS -44.7% | UACC-257 melanoma -52.6% | M14 melanoma -55.8%

CCOC(=O)c1c2c(n3ccccc13)C(=O)c1ncccc1C2=O
inactive: NCI-H322M lung 11.4% | HOP-92 NSCLC 28.4% | COLO 205 colon 20.7% | K-562 leukemia 11.2% | MALME-3M melanoma 18.1% | MDA-MB-231 breast 13.4% | RXF 393 renal 25% | SF-268 CNS 20% | SF-295 CNS 22.3%
active: NCI-H23 lung 4.7% | NCI-H226 lung 9.64% | HOP-62 NSCLC -11.7% | NCI-H460 lung 1.12% | NCI-H522 lung -22.2% | A549/ATCC NSCLC 8.27% | 786-0 renal 2.37% | DU-145 prostate 8.05% | SF-539 CNS -2.14% | UACC-257 melanoma -3.95% | M14 melanoma -37.6%

O=C1NC(=Nc2ccc(O)cc2)S/C1=C\c1cccs1
active: NCI-H460 lung 3.62% | HOP-92 NSCLC -7.99%
inactive: NCI-H23 lung 47.4% | NCI-H226 lung 57.4% | NCI-H322M lung 35.3% | HOP-62 NSCLC 46.7% | NCI-H522 lung 15.5% | A549/ATCC NSCLC 35.4% | 786-0 renal 20.2% | COLO 205 colon 105% | DU-145 prostate 44.6% | K-562 leukemia 14.7% | MALME-3M melanoma 68.8% | MDA-MB-231 breast 57.9% | RXF 393 renal 41.2% | SF-268 CNS 50% | SF-295 CNS 34.8% | SF-539 CNS 16.7% | UACC-257 melanoma 70.5% | M14 melanoma 34.8%

CC[C@H](Nc1nc(N)nc(C)c1C#N)c1nc2cccc(NCCCCCC(=O)NO)c2c(=O)n1-c1ccccc1
active: RXF 393 renal -6.92%
inactive: NCI-H23 lung 73.3% | NCI-H226 lung 75% | NCI-H322M lung 75.9% | HOP-62 NSCLC 66.2% | NCI-H460 lung 77% | HOP-92 NSCLC 27.2% | NCI-H522 lung 53.2% | A549/ATCC NSCLC 79.3% | 786-0 renal 27.5% | COLO 205 colon 86.2% | DU-145 prostate 69.5% | K-562 leukemia 77.1% | MALME-3M melanoma 52.6% | MDA-MB-231 breast 61.8% | SF-268 CNS 55.7% | SF-295 CNS 22.9% | SF-539 CNS 45.9% | UACC-257 melanoma 54.4% | M14 melanoma 71.3%

C(/C=C/c1ccccc1)=Nc1ccc(CCc2ccc(N=C/C=C/c3ccccc3)cc2)cc1
inactive: NCI-H23 lung 85.2% | NCI-H226 lung 95.9% | NCI-H322M lung 97.6% | HOP-62 NSCLC 98.2% | NCI-H460 lung 54.8% | HOP-92 NSCLC 107% | NCI-H522 lung 76.6% | A549/ATCC NSCLC 104% | 786-0 renal 106% | COLO 205 colon 101% | DU-145 prostate 25.6% | K-562 leukemia 78.3% | MALME-3M melanoma 115% | MDA-MB-231 breast 92% | RXF 393 renal 83.8% | SF-268 CNS 104% | SF-295 CNS 73.3% | SF-539 CNS 108% | UACC-257 melanoma 97.9% | M14 melanoma 89.9%

COc1ccc2c(c1)c(-c1nc(-c3cn(C)c4ncccc34)cs1)cn2CCO
inactive: NCI-H23 lung 89.4% | NCI-H226 lung 70.1% | NCI-H322M lung 77.7% | HOP-62 NSCLC 81.2% | NCI-H460 lung 74.9% | HOP-92 NSCLC 70.4% | NCI-H522 lung 60.5% | A549/ATCC NSCLC 79.8% | 786-0 renal 80% | COLO 205 colon 81.2% | DU-145 prostate 90.9% | K-562 leukemia 25.2% | MALME-3M melanoma 110% | MDA-MB-231 breast 57% | RXF 393 renal 84.6% | SF-268 CNS 91.1% | SF-295 CNS 74.1% | SF-539 CNS 75% | UACC-257 melanoma 92.4% | M14 melanoma 75.1%

CCCn1c(=S)sc2c1nc(C)n1c(Nc3ccccc3)nnc21
inactive: NCI-H23 lung 26.6% | NCI-H226 lung 66.9% | NCI-H322M lung 83.9% | HOP-62 NSCLC 75.5% | NCI-H460 lung 45.3% | HOP-92 NSCLC 48.9% | NCI-H522 lung 12.4% | A549/ATCC NSCLC 66.1% | 786-0 renal 54.8% | COLO 205 colon 128% | DU-145 prostate 109% | K-562 leukemia 37.6% | MALME-3M melanoma 65.4% | MDA-MB-231 breast 84.5% | RXF 393 renal 29.3% | SF-268 CNS 99.4% | SF-295 CNS 51.7% | SF-539 CNS 62.9% | UACC-257 melanoma 75.3% | M14 melanoma 89.1%

C=C1C(=O)O[C@H]2[C@H]1CC/C(COC(=O)/C=C\C(=O)NCc1ccc(Cn3c(=O)sn(-c4ccccc4)c3=O)cc1)=C\CC[C@@]1(C)O[C@@H]21
inactive: NCI-H23 lung 92.1% | NCI-H226 lung 105% | NCI-H322M lung 107% | HOP-62 NSCLC 105% | NCI-H460 lung 96.7% | HOP-92 NSCLC 84.4% | A549/ATCC NSCLC 98% | 786-0 renal 70.5% | DU-145 prostate 55.7% | K-562 leukemia 16.2% | MALME-3M melanoma 55.9% | MDA-MB-231 breast 85.6% | RXF 393 renal 84.3% | SF-268 CNS 99.1% | SF-295 CNS 103% | SF-539 CNS 92% | UACC-257 melanoma 73.8% | M14 melanoma 47.8%
active: NCI-H522 lung -5.66% | COLO 205 colon 9.17%
